Measurements reported in PubChem BioAssay AID1851 (National Center for Advancing Translational Sciences (NCATS), 2009).
Screen size: about 16,000 compounds; about 5,700 (36%) were called active. Not shown: some 24% with an inconclusive outcome. The call rests on the fitted dose curve; in most records, active means well fitted curve in the direction sought with a large enough effect; inconclusive means small, poorly fitted or top-dose-only effect, or effect the other way; inactive means no such curve, though single readings can be large or run the other way. The list shows a part of the results.

These compounds were tested against Cytochrome P450 1A2 (Homo sapiens) (UniProt P05177) (assay: Cytochrome panel assay with activity outcomes). Conditions: recombinant CYP, pro-luciferin dealkylation, luminescence, p450-cyp1a2; series mostly up to 57.1 µM.
On the % scale 0 is the no-effect control and ±100 the full control effect.

Cytochrome P450 1A2 (Homo sapiens), sequence (P05177 whole entry, looked up): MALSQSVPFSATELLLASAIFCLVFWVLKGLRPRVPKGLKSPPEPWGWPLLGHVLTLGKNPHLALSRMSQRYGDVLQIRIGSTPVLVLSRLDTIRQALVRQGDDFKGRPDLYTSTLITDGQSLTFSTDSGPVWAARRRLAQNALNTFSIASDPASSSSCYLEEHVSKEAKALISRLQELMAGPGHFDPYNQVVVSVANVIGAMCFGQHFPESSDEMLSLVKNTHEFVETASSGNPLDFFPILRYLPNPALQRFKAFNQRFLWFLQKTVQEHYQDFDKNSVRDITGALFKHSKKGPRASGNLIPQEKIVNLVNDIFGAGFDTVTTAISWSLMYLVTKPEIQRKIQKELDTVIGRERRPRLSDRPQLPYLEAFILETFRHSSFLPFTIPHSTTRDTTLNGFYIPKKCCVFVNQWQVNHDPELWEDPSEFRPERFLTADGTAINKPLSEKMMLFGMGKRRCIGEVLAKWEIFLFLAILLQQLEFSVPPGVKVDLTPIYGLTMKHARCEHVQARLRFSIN

Compound | activity, negative = inhibition | AC50
C[C@@](N)(C(=O)O)c1ccc(C(=O)O)cc1 | – | inactive
COc1ccc(NC(=O)c2cc(C(C)C)on2)cc1OC | – | 15.8 µM (active)
Nc1ccc(S(=O)(=O)NCCS(=O)(=O)O)cc1 | -3.14% [at 2.29 µM] (inactive) | –
FC(F)(F)c1cnc(/C=C/Nc2ccccc2Cl)c(Cl)c1 | – | 1.41 µM (active)
Cc1c(Cl)c([N+](=O)[O-])nn1CC(=O)Nc1c(C)n(C)n(-c2ccccc2)c1=O | – | inactive
O=c1c2cc(Br)ccc2[nH]c(=S)n1Cc1cccnc1 | – | 0.251 µM (active)
CCOC(=O)c1ccc(Nc2nc(-c3cccnc3)nc3ccccc23)cc1 | – | 6.31 µM (active)
COc1ccc(N(CC(=O)NN=C2CCCC2)S(=O)(=O)c2ccccc2)cc1 | – | inactive
Cc1ccc(CNC(=O)Cn2c(=O)oc3ccccc32)o1 | – | 12.6 µM (active)
COC(=O)c1c(NC(=O)c2ccco2)sc2c1CCC2 | – | 0.891 µM (active)
O=C(CSc1nnc(-c2ccccn2)n1Cc1ccco1)Nc1ccc2c(c1)OCO2 | – | inactive
CO[C@@H]1COC(=O)[C@H]2CCCN2C(=O)[C@@H](C)COC(=O)C/C=C\[C@H]1C | 1.25% [at 11.4 µM] (inactive) | –
CC(=O)OC[C@@H]1O[C@@H](O/N=C2/C[C@@H](O)[C@@H](O)[C@@H]3[C@@H]4C(=O)N(C[C@@H]5CCCO5)C(=O)[C@H]4CC[C@H]23)[C@H](OC(C)=O)[C@H](OC(C)=O)[C@@H]1OC(C)=O | -5.84% [at 11.4 µM] (inactive) | –
CCOC(=O)c1c(NC(C)=O)sc2c(OC)cccc12 | – | 0.316 µM (active)
Cc1cc(S(=O)(=O)NCCCN2CCOCC2)ccc1F | – | inactive
Cc1ccc(C2CC2C(=O)NN)cc1 (stereo not drawn) | – | 0.316 µM (active)
COc1cc2c3c(c1OC)C1(C=CC(=O)C=C1)CC3N(C(=O)c1ccccc1)CC2 (stereo not drawn) | – | inactive
O=C(C1CCN(S(=O)(=O)N2CCOCC2)CC1)N1CCN(Cc2ccccc2)CC1 | – | inactive
Cc1ccc([C@@]2(C)CC/C(=N/N=C3\CC[C@](C)(c4ccc(C)c(C)c4)c4cc(C)c(C)cc43)c3cc(C)c(C)cc32)cc1C | -12.4% [at 11.4 µM] (inactive) | –
C#CCCCO/N=C1/C[C@@H](O)[C@@H](O)[C@@H]2[C@H]3C(=O)N(c4ccc(F)cc4F)C(=O)[C@@H]3CC[C@@H]12 | 5.29% [at 11.4 µM] (inactive) | –
CNC(=S)N1N=C(c2ccc(OC)cc2)CC1c1ccc(N(C)C)cc1 (stereo not drawn) | – | 10 µM (active)
CN(C)CCNC(=S)Nc1cccc(Cl)c1 | – | inactive
C[C@@H](CCc1ccccc1)NC[C@H](O)c1ccc(O)c(C(N)=O)c1 | – | inactive
COC(=O)C/C=C\[C@@H](C)[C@@H](/C=N\OC[C@@H](O)[C@H]1O[C@H]2OC(C)(C)O[C@H]2[C@@H]1O)OC | -15.6% [at 11.4 µM] (inactive) | –
CCC1(O)c2ccccc2-c2ncccc21 (stereo not drawn) | – | 14.1 µM (active)
CO[C@@H]1CC[C@@]2(C)[C@@H](CC[C@@]3(C)[C@H]2CC=C2[C@H]4CC(C)(C)[C@H](O)[C@@H](OC(C)=O)[C@]4(CO)[C@H](O)C[C@]23C)[C@@]1(C)CO (tested in a mixture with another compound) | – | inactive
O=C(O)COc1c(Cl)cc(Cl)c2cccnc12 | -1.3% [at 2.29 µM] (inactive) | –

Compound | activity, negative = inhibition | AC50
CCCNC(=O)c1c(C)cc(=O)oc1C | – | 11.2 µM (active)
COc1ccc(S(=O)(=O)N2CCN(CC(=O)Nc3cc(OC)cc(OC)c3)CC2)cc1 | – | 22.4 µM (active)
CS(=O)(=O)Nc1cccc(-c2cncnc2NCc2ccccc2)c1 | – | 25.1 µM (active)
Cc1cccc(NC(=O)CSc2nc(-c3ccccc3)c(C#N)c(=O)[nH]2)c1C | – | inactive
CCCc1cc(=O)[nH]c(=S)[nH]1 | – | inactive
O=S(=O)(c1ccccc1)N1CCC2(CCCN(Cc3ccncc3)C2)CC1 | – | 12.6 µM (active)
O=c1[nH]c(=S)[nH]c2c1CN(CCCN1CCOCC1)CN2 | -13.5% [at 2.29 µM] (inactive) | –
CCCC(=O)N1CCN(c2ccc(NC(=O)c3ccc(OCC)c([N+](=O)[O-])c3)cc2)CC1 | – | inactive
O=C(Nc1ccccc1)N1CCOCC1 | – | inactive
C=CCNC(=S)N1CCN(c2ncc3c(=O)c(C(=O)O)cn(CC)c3n2)CC1 | – | inactive
OCCN1CCN(CCC=C2c3ccccc3Sc3ccc(Cl)cc32)CC1 | – | 15.8 µM (active)
CCOC(=O)c1[nH]c2ccc(OC)cc2c1NC(=O)c1ccc2c(c1)OCO2 | – | 2.24 µM (active)
CC1(C)CC(=O)C(C(C#Cc2ccccc2)C2=C(O)CC(C)(C)CC2=O)=C(O)C1 | – | inactive
O=C(O)C1=CC(=C(c2ccc(O)c(C(=O)O)c2)c2ccc(O)c(C(=O)O)c2)C=CC1=O | – | 10 µM (active)
CS(=O)(=O)N1CCC2(CC1)CN(Cc1cc(C(F)(F)F)cc(C(F)(F)F)c1)C2 | – | inactive
Fc1ccc2c(c1)C1C=CCC1C(c1cc3c(cc1Br)OCO3)N2 (stereo not drawn) | – | 0.891 µM (active)
Cn1c(CCN2CCCCC2)nc2cc([N+](=O)[O-])ccc21 | – | inactive
O=C(O)c1cc(=O)[nH]c(=S)[nH]1 | -10.7% [at 2.29 µM] (inactive) | –
CCN(CC)S(=O)(=O)c1cc(C(=O)Nc2ccccc2C(=O)O)ccc1OC | – | 15.8 µM (active)
CCOC(=O)c1nnn(-c2nonc2N)c1-c1ccccc1 | – | 0.891 µM (active)
c1ccc2c(c1)CCCc1cc(NCCN3CCOCC3)nnc1-2 | -10.5% [at 25.6 µM] (inactive) | –
COc1ccc(N2CCN(Cc3nc4c(c(=O)[nH]c(=O)n4C)n3CCCc3ccccc3)CC2)cc1 | – | inactive
COC(=O)[C@@]1(Cc2ccc(OC)cc2)[C@@H]2C(=CC(=O)[C@H]2CC(=O)C(=O)N(C)C)CN1C(=O)c1ccccc1 | – | inactive
COc1ccc(-c2cc3ccccc3n2CC(O)CNCCO)cc1 (stereo not drawn) | – | inactive
O=C(CN(Cc1ccco1)C(=O)c1ccccc1)Nc1ccc(Cl)c(Cl)c1 | – | 14.1 µM (active)
O=C(Nc1ccccc1)N1CCC2(CC1)CCN(C(=O)c1cnccn1)CC2 | – | inactive
